Source: the OligoGym collection

Molecular target: TMEM109
Assay: pooled miR-30 sensor sort-seq; sequence = guide strand
Details: shRNA
Note: reference of the scale not given here.

Sequence | sensor-assay potency score (higher = more potent)
TGGGTCAAGACATCAACTGGGG | -0.224
TTCCACATCAAACCTGAACAGT | -0.603
TCGCACAGATCGACCTATCTGG | -0.204
TCCCTCGCACAGATCGACCTAT | -0.902
TATTCTTCACATCATGTGCCAA | -0.456
TTTGGTATGACACTGGCGGTGT | 0.696
TGTGATTCCACATCAAACCTGA | 0.855
TTTGAACACATGCTTTCCCCAT | -0.568
TCTGGGTCAAGACATCAACTGG | -1.37
TTTAAAACCAACCAAGCACTGA | -0.265
TTTCTCTGTTTCTCTTGGCTAG | -0.388
TTGAACACATGCTTTCCCCATG | -0.916

Molecular target: TMEM110
Assay: as above
Details: shRNA

Sequence | sensor-assay potency score (higher = more potent)
TTAAGTCACAGTAGTCTGGGGG | -0.231
TTGGAAGTGTCTAAAAACCATA | -1.5
TTGTAGTGCAACTGAATGGGGA | -0.276
TTCTTCTAGCTTAGCTTTCGTC | -0.864
TTCTAGCTTAGCTTTCGTCTTC | -0.0536
TTAGCTTTCGTCTTCCCCTTTC | -0.779
TTCAGTGAGATCTGCTAGGTAT | 0.113
TTTTTAAGTCACAGTAGTCTGG | -0.583
TTTTAAGTCACAGTAGTCTGGG | 0.293
TAAGTCACAGTAGTCTGGGGGC | 0.0391
TTTAAGTCACAGTAGTCTGGGG | 0.109
TTTGTAGTGCAACTGAATGGGG | -0.728

Molecular target: TMEM117
Assay: as above
Details: shRNA

Sequence | sensor-assay potency score (higher = more potent)
TATCAGTGACCATCCAAGCTGT | -0.461
TATTACTGAATTTTGCATCTGT | 1.08
TTGTCTTGATTCTCCATGCGTG | -0.601
TAGTAGATTCGTTCAACTGTGA | 0.105
TTTGTCTTGATTCTCCATGCGT | -0.0154
ATTTACATCAACATCTCCCATG | -0.907
TTGAACATCAGATACATGGGTC | 0.48
TTTCACTGTATATATCTTCTGC | -0.0324
TTAATCGGAGCAACTGACCAAA | -0.0675
TTAGTGTGATTGGACCTCCATT | -1.69
TACATCAACATCTCCCATGAAA | -1.02
TTGAAGTCAGACCTGATGCAAA | -0.838

Molecular target: TMEM130
Assay: as above
Details: shRNA

Sequence | sensor-assay potency score (higher = more potent)
TAGAGAAACAAGGCGGTCTTGA | 0.529
TATTGTCTCAGCCACAGCCCAG | -1.4
TTGCCAGTAAGCACCAGCGGGG | -1.3
